# Compounds with a hit are over-represented: about 10% of the library has one in this group of screens.
# NIH3T3 tox – cytotoxic compounds in NIH 3T3 cells; NIH 3T3 viability, CellTiter-Glo ATP luminescence, 48-72 h; Potency, µM (doses to about 96.7 µM), inactives show at the highest dose activity change, negative = cytotoxicity, hits mostly inhibitors; 94,000 compounds, 4.3% hits; AID 1345082; note: potency is the fitted concentration of half-maximal effect; % is set by controls: 0 for no effect and ±100 for the full control effect; nearly all actives have a fitted effect of over 55% in size
#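 Mouse fibroblast NIH 3T3 cells, 400 per well, received compound via pintool and were incubated for 48 or 72 hr prior to CellTiter-Glo ATP luminescence measurement.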
# Luciferase inh – Photinus pyralis luciferase inhibition | purified P. pyralis luciferase, luminescence, biochemical | AID 1347043 | Potency, µM (series often up to 115 µM), most hits filed as inhibitors | 76,000 compounds, 2.5% hits; note: potency is the fitted concentration of half-maximal effect; % is set by controls: 0 for no effect and ±100 for the full control effect; nearly all actives have a fitted effect of over 65% in size
# Target sequence (P08659 whole entry, looked up): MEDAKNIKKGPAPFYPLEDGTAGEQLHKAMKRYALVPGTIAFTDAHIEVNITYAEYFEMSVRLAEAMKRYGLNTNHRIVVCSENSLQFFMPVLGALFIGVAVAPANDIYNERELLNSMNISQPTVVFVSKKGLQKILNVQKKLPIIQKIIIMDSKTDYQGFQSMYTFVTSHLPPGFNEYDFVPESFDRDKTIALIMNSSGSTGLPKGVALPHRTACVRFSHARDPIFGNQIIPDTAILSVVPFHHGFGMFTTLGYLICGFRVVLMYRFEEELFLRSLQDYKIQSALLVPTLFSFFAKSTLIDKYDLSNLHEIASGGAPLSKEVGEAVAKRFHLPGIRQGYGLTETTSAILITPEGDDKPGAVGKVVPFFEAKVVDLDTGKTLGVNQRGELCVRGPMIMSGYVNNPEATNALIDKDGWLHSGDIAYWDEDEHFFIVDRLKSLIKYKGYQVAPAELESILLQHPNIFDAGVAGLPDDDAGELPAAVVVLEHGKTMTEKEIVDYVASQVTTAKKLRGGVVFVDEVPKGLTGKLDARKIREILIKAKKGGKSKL
#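 FLuc 10nM, D-luciferin 10uM, ATP 10uM, Mg acetate 10mM, Tris acetate pH 7.5, Tween/BSA; cpd qHTS; enzyme added last; CCD luminescence.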
# GPT2 inhibitor – inhibitors of human GPT2 alanine aminotransferase; Q8TD30; Potency, µM (highest dose often 57.7 µM), inactives show top-dose activity change, negative = inhibition, usual class: inhibitors; Recombinant GPT2, coupled pyruvate oxidase/HRP Amplex Red fluorescence; 100,000 compounds, 0.25% hits; note: potency is the fitted concentration of half-maximal effect; % is set by controls: 0 for no effect and ±100 for the full control effect; nearly all actives have a fitted effect of over 60% in size
#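 Fluorescence read-out: pyruvate from GPT2 turnover coupled to pyruvate oxidase, HRP and Amplex Red (0.2mM ThPP, 0.2U/mL PO and HRP, 50uM Amplex final). Substrates 250uM a-KG, 2mM L-alanine; enzyme 10ng/uL; 30 min RT.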
# NPR1 antag – antagonists of human natriuretic peptide receptor Npr1; HEK293 hNpr1 GloSensor cGMP, ANP-stimulated luminescence; Potency, µM (series often up to 46.3 µM), inactives show top-dose activity change, negative = inhibition, actives largely listed as inhibitors; 76,000 compounds, 1.6% hits; calls by dose curve; note: potency is the fitted concentration of half-maximal effect; % is set by controls: 0 for no effect and ±100 for the full control effect; nearly all actives have a fitted effect of over 60% in size
#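 Compound pre-incubated 30 min at room temperature on GloSensor-loaded HEK293 cells stably carrying hNpr1 and the pGS-40F cGMP biosensor. Stimulation uses hNppA at 0.1 nM final; luminescence is taken at baseline and 20 min post-agonist.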
# HEK cytotox – kills HEK 293 cells | HEK 293 viability, ATP luminescence (CellTiter-Glo), 48-72 h | AID 1345083 | Potency, µM (titrated, usually from 115 µM), for inactives: at the highest dose activity change, negative = cytotoxicity, usual class: inhibitors | 94,000 compounds, 6.6% hits; note: potency is the fitted concentration of half-maximal effect; % is set by controls: 0 for no effect and ±100 for the full control effect; nearly all actives have a fitted effect of over 60% in size
#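 qHTS cytotoxicity; HEK 293, 250 cells/well; compound pinned; 48 or 72 hr, 37 degree Celsius, 5% CO2, 95% humidity; CellTiter-Glo, 10 min RT; luminescence (ATP).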
# Npr1 antag conf – confirmation of human Npr1 natriuretic peptide receptor antagonists | shares compounds with NPR1 antag | HEK293 hNpr1 cGMP GloSensor luminescence, ANP-stimulated | Potency, µM (titrated, usually from 57.6 µM), inactives show at the highest dose activity change, negative = inhibition, hits mostly inhibitors | 1,400 compounds, 76% hits | AID 1347044; calls by dose curve; note: potency is the fitted concentration of half-maximal effect; nearly all actives have a fitted effect of over 70% in size
# NPR2 antag – antagonizes human Npr2, subtype selectivity check; shares compounds with NPR1 antag; HEK293 hNpr2 GloSensor cGMP luminescence, CNP-stimulated; Potency, µM (series often up to 57.6 µM), inactives show at the highest dose activity change, negative = inhibition, actives largely listed as inhibitors; 1,400 compounds, 67% hits; AID 1347046; calls by dose curve; note: potency is the fitted concentration of half-maximal effect; nearly all actives have a fitted effect of over 70% in size
# FLuc counter – FLuc enzyme inhibition, Npr1 counter-screen | 1,400 compounds, 0.7% hits | purified FLuc enzyme, luminescence, Km substrate | shares compounds with NPR1 antag | Potency, µM (doses to about 57.6 µM), for the others: at the top dose activity change, negative = inhibition, most hits filed as inhibitors; note: potency is the fitted concentration of half-maximal effect; 0% is about no effect
# GloSensor cGMP – counter-screen for Npr1 antagonists: GloSensor control cell line | Potency, µM (titrated, usually from 57.6 µM), for inactives: top-dose activity change, negative = inhibition, hits mostly inhibitors | shares compounds with NPR1 antag | HEK293 GloSensor cGMP, SNP-stimulated, luminescence | 1,400 compounds, 69% hits; calls by dose curve; note: potency is the fitted concentration of half-maximal effect; % is set by controls: 0 for no effect and ±100 for the full control effect; nearly all actives have a fitted effect of over 70% in size
# GPT2 inh cnf – confirmation of human GPT2 inhibitors; 95 compounds, 90% hits; shares compounds with GPT2 inhibitor; GPT2 enzyme, coupled Amplex Red pyruvate fluorescence; Potency, µM, actives largely listed as inhibitors
# The depositor's hits bear a star; i = inactive; ? = inconclusive; . = no result given; [ ] = another dose, or the depositor's remark. Unless noted, calls come from the whole dose curve; as a rule, active = well fitted curve in the direction sought with a large enough effect; inconclusive = small, poorly fitted or top-dose-only effect, or another doubt; inactive = no such curve, though single readings can be large; an effect the other way counts as inactive or inconclusive.
SMILES,NIH3T3 tox,Luciferase inh,GPT2 inhibitor,NPR1 antag,HEK cytotox,Npr1 antag conf,NPR2 antag,FLuc counter,GloSensor cGMP,others
COc1cc2c(cc1Oc1ccccc1)NC(=O)C21CCN(c2ncc(C(C)C)cn2)CC1,?,i,-20.5%,6.9%,?,.,.,.,.,
CC[C@H]1CN2CC[C@H]1C[C@@H]2CNC(=O)c1ccc2c(c1)OCO2,-12.4%[174 µM],i,-2.3%[88.5 µM],1.7%[70.6 µM],-22.6%[172 µM],.,.,.,.,
O=C(NCc1ccc(F)cc1)[C@H]1CN2CCC1C[C@@H]2Cn1cc(COc2ccccc2)nn1 (some centres not stated),-16.6%,i,-2.2%,0.9%,?,.,.,.,.,
COc1cc2c(cc1OCc1ccccc1)NC(=O)C21CCN(c2ccccn2)CC1,-21.0%[138 µM],i,i,?,?,?,?,-2.6%[86.2 µM],?,
COc1cc2c(cc1Oc1ccccc1)NC(=O)C21CCN(Cc2cccc(O)c2)CC1,22.4µM*,i,-16.6%[88.5 µM],?,?,39.6µM*,?,2.5%[86.2 µM],31.4µM*,
Oc1ccc2[nH]cc(CCCCN3CC=C(c4ccccc4)CC3)c2c1,.,.,3.55µM*,.,.,.,.,.,.,GPT2 inh cnf=7.69*
